Source: PubChem BioAssay (NCI)
Values joined by “and” are separate entries in the source; they are usually repeats but may differ in a detail not shown here. Equal entries are not always repeated. Compounds without any hit were thinned out: in the full panel of roughly 83,000, 20% have a hit.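 Interpretation: 100, growth as untreated; towards 0, rising growth inhibition; 0, no net growth; 0 to -100, cell death. Compounds scoring below 10 were considered active.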 Active and inactive are the calls of the source.

tested on: HOP-62 NSCLC; experiment: NCI-60 one-dose screen, 48 h (100 = growth as untreated, 0 = no growth, -100 = all killed); settings: 10 µM unless noted
Description: Growth inhibition of the HOP-62 human Non-Small Cell Lung tumor cell line is measured as a screen for anti-cancer activity. Cells are grown in 96 well plates and exposed to the test compound for 48 hours. Compounds are tested at a single concentration, which is 10^-5 M for most compounds. The reported endpoint is percent growth (GI% or GIPRCNT), where numbers from 0 - 100% represent growth inhibition, and numbers from -100% - 0 represent cell death. For example, a value of 40 represents 60% growth inhibition. A value of 0 means no net growth occurred over the course of the experiment. A value of -40 indicates 40% of cells at the beginning of the experiment died by the end of the experiment. A value of -100 means all cells are dead at the end of the experiment.
NCI-60 Human Tumor Cell Lines Screen was performed using the standard one-dose NCI protocol, which is described in more detail at https://dtp.cancer.gov/discovery_development/nci-60/default.htm.
Compounds with GIPRCNT values below 10 were considered active. Activity score was based on GIPRCNT using the following formula: […]
Score is 0 for GIPRCNT values of 100 or above, 50 for GIPRCNT values of 0, and 100 for GIPRCNT values of -100.

| Compound | growth |
| --- | --- |
| Cc1cc(N2CCCCC2)nc(NCc2cc(Nc3ccnc4cc(Cl)ccc34)ccc2F)n1 | -49.5% (active) |
| N#Cc1c(-c2cccc(F)c2)cc(-c2cccnc2)[nH]c1=O | 95.7% (inactive) |
| COc1ccc(-c2ccccc2)cc1-c1c(Nc2cc(Cl)cc(Cl)c2O)c(=O)c1=O | 2.04% (active) |
| CONC1=Nc2cc(NC(N)=NCc3ccccc3)c(N(C)C3CCCCC3)cc2OC1 | 82.3% (inactive) |
| CCOC(=O)c1ccc(Nc2ncnc3c2cnn3-c2cccc(F)c2)cc1 | 93.7% (inactive) |
| CC/C(=C(/c1ccc(Cl)cc1)c1ccc(OCCN2CCOCC2)cc1)c1ccccc1 | 106% (inactive) |
| O=C1/C(=C/c2ccccc2[N+](=O)[O-])Cc2ccccc21 | 57.6% (inactive) and 32.8% (inactive) |
| C#CCOc1cccc(Nc2ncc3ncn(C4CCN(C(=O)CCl)C4)c3n2)c1 (stereo not given) | 78.3% [6.25 µM] (inactive) |
| CCOc1ccccc1NC(=O)c1cc2ccccc2cc1O | 98.4% (inactive) |
| CN(Cc1ccccc1)c1nc(Cl)c(C2CC(c3ccc4c(c3)OCO4)=NN2c2cc(Cl)cc(Cl)c2)s1 (stereo not given) | 89.2% (inactive) |
| O=[N+]([O-])c1ccc2[nH]c3nccc(NCc4cccc(Cl)c4)c3c2c1 | 10.8% (inactive) |
| Cc1ccc(S(=O)(=O)OC[C@@]2(C)CC[C@]3(C)CC[C@]4(C)C(=C3C2)C=C[C@@H]2[C@@]3(C)CCCNC(C)(C)[C@@H]3CC[C@]24C)cc1 | 53.7% (inactive) |
| CC(=O)OC[C@]12CCC(C)(C)C=C1[C@H]1CC[C@@H]3[C@@]4(C)CCCNC(C)(C)[C@@H]4CC[C@@]3(C)[C@]1(C)CC2 | 91.8% (inactive) |
| OCCN1CCN(c2cc(-c3cccc(OC(F)(F)F)c3)nc3ccc(N4CCCC4)cc23)CC1 | 48.4% (inactive) |
| C/C=C(\C)C(=O)N[C@H]1CC[C@]2(C)C3CC[C@@]4(C)C(CC[C@@H]4C(C)N(C)C)C3CCC2[C@H]1OC(C)=O (stereo not given in full) | -60% (active) |
| O=C(/C=C/c1ccc(F)cc1)Nc1ncc(Cc2ccc(F)cc2)s1 | 39% (inactive) |
| O=C(N/N=C/c1ccc(O)cc1O)c1cccc(Nc2ccnc(C(F)(F)F)c2)c1 | 14.3% (inactive) |
| COc1ccc(N2CCN(S(=O)(=O)c3oc(-c4ccccc4)nc3C#N)CC2)cc1 | 106% (inactive) |
| COc1ccc(-c2nc(Cl)c3c(C)nn(-c4ccc(F)cc4)c3n2)cc1 | 104% (inactive) |
| C=C(CNCCc1ccc(O)cc1)[C@@H]1CC[C@]2(CO)CC[C@]3(C)[C@H](CC[C@@H]4[C@@]5(C)CCC(NCCc6ccc(O)cc6)C(C)(C)[C@@H]5CC[C@]43C)[C@@H]12 (stereo not given in full) | -90.7% (active) |

| Compound | growth |
| --- | --- |
| C#Cc1cc(C(=O)Nc2ccc(CN3CCN(C)CC3)c(C(F)(F)F)c2)ccc1C | 88.5% (inactive) |
| Cc1ccc(C(=O)N(CCCN)[C@@H](c2nc3cc(Cl)ccc3c(=O)n2Cc2ccccc2)C(C)C)cc1 | -28% (active) |
| Nc1nc(N)c2c(n1)NC(c1cccc(Nc3ccnc4cc(C(F)(F)F)ccc34)c1)CC(c1ccc(F)cc1)=N2 (stereo not given) | 48.7% (inactive) |
| CCCN1C(=O)/C(=c2\sc3n(c2=O)NC2C(N=3)N(CC)C(=O)N2CC)c2ccccc21 (stereo not given) | 50.8% (inactive) |
| N=C(N)SCc1c2ccccc2c(CSC(=N)N)c2ccccc12 | 55.5% (inactive) |
| C=C1C(=O)O[C@H]2[C@H]1CC/C(COC(=O)NCCCCNC(=O)OC/C1=C/CC[C@@]3(C)O[C@H]3[C@H]3OC(=O)C(=C)[C@@H]3CC1)=C\CC[C@@]1(C)O[C@@H]21 | 73.8% (inactive) |
| COCCOc1cc2ncnc(N3CCN(S(=O)(=O)c4ccccc4Cl)CC3)c2cc1OCCOC | 90.4% (inactive) |
| CN1CCN(C(=O)OCc2nc3c(N4CCOCC4)nc(Cl)nc3n2C)CC1 | 47.3% (inactive) |
| COc1ccc(Oc2nc(Nc3ccc(N4CCOCC4)cc3)ncc2NC(=O)c2cc(OC)cc(OC)c2)cc1 | 97% (inactive) |
| Cc1ccc(-c2nc3nc(-c4ccc(Br)cc4)nc(N4CCCNCC4)c3o2)cc1 | 82% (inactive) |
| O=C(NCc1ccc(Cn2c(=O)sn(-c3ccc(Cl)cc3)c2=O)cc1)OCc1ccc2c(Cl)cc(Cl)c(O)c2n1 | 38.3% (inactive) |
| COc1cc(-c2nn(-c3cccc(NC(=O)CCN4CCN(C)CC4)c3)cc2-c2ccncc2)ccc1Cl | 24.6% (inactive) |
| CCOC(=O)c1c(-c2ccc(OC)cc2)c(C#N)c2c(C#N)c(N)nn2c1N | 35.8% (inactive) |
| Cc1[nH]c(C(=O)Nc2nc3ccc(NC(=O)CCN)cc3s2)c(Cl)c1Cl | 74.6% (inactive) |
| CS(=O)(=O)Nc1cc(-c2ccc3ncnc(Nc4ccc(F)c(Cl)c4)c3c2)cnc1Cl | 15.1% (inactive) |
| O=C(Nc1ccccc1C(=O)N/N=C(\c1ccccc1)c1ccccn1)c1ccccc1 | 9.93% (active) |
| [2H]C([2H])([2H])Oc1cccc(/C=C/C(=O)/C=C(/C=C/c2cccc(OC([2H])([2H])[2H])c2OC([2H])([2H])[2H])OB(F)F)c1OC([2H])([2H])[2H] | 99.5% (inactive) |
| Clc1ccc2c(NCCN3CCN(c4ccnc(N5CCCC5)n4)CC3)ccnc2c1 | 77.3% (inactive) |
| O=C1C=C(Nc2ccccc2)c2ncccc2C1=O | -90.4% (active) |
| CCOC(=O)C(=CCC(C)C)C(=O)OCC | 89% (inactive) |
